# Laboratory results reported in article PMC11006913.
# Residue numbers refer to the chain shown, from its start.
# Experiments:
# Assay in all cases: PBM; 200 nM protein, PBS
# Details in all cases: dsDNA, one strand shown
# HOXB4 = HOXB4 (Homo sapiens, UniProt P17483 148-234)
# HOXB9 [1] = target: HOXB9 (Homo sapiens, UniProt P17482 171-250, T197M)
# VENTX = target: T1, VENTX (Homo sapiens, UniProt O95231 78-163)
# T1 sequence: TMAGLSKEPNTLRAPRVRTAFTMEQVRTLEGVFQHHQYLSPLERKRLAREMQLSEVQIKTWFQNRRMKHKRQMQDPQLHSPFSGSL
# PAX4 [2] = target: T2, PAX4 (Homo sapiens, UniProt O43316 9-242, R200K)
# T2 sequence: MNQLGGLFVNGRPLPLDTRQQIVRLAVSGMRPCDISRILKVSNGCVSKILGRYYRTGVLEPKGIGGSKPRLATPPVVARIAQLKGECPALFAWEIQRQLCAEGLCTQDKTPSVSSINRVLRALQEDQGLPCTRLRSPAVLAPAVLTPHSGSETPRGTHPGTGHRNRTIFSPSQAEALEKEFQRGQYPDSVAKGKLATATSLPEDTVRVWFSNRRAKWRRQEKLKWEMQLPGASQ
# PAX4 [3] = target: T3, PAX4 (Homo sapiens, UniProt O43316 9-242)
# T3 sequence: T2 sequence with K192R
# PAX4 [4] = target: T4, PAX4 (Homo sapiens, UniProt O43316 9-242, F177V)
# T4 sequence: T2 sequence with F169V, K192R
# HOXC10 [5] = target: HOXC10 (Homo sapiens, UniProt Q9NYD6 254-340, K271E)
# Sequence of HOXC10 (Homo sapiens, UniProt Q9NYD6 254-340, K271E) (Q9NYD6 254-340 K271E): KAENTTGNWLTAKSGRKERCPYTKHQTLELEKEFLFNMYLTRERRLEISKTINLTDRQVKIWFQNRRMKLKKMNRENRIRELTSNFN
# PAX4 [6] = target: T5, PAX4 (Homo sapiens, UniProt O43316 9-242, F177Y)
# T5 sequence: T2 sequence with F169Y, K192R
# VAX1 = VAX1 (Homo sapiens, UniProt Q5SQQ9 86-172)
# Sequence of VAX1 (Q5SQQ9 86-172): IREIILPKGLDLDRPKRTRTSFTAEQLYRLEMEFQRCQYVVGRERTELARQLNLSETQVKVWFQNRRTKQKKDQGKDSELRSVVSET
# PAX4 [7] = target: T6, PAX4 (Homo sapiens, UniProt O43316 9-242, R227W)
# T6 sequence: T2 sequence with K192R, R219W
# HOXA2 [8] = target: HOXA2 (Homo sapiens, UniProt O43364 129-215, Y150S)
# Sequence of HOXA2 (Homo sapiens, UniProt O43364 129-215, Y150S) (O43364 129-215 Y150S): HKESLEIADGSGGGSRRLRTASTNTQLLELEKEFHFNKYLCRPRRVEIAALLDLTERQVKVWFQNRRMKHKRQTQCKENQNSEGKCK
# HOXA2 [9] = target: HOXA2 (Homo sapiens, UniProt O43364 129-215)
# Sequence of HOXA2 (Homo sapiens, UniProt O43364 129-215) (O43364 129-215): as the sequence (O43364 129-215 Y150S) above, with S22Y counted along it
# HOXB6 = HOXB6 (Homo sapiens, UniProt P17509 132-218)
# Sequence of HOXB6 (P17509 132-218): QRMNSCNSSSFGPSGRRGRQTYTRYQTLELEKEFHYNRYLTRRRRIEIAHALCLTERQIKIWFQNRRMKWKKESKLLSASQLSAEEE
# HOXC9 [10] = target: HOXC9 (Homo sapiens, UniProt P31274 178-260, K195R)
# Sequence of HOXC9 (Homo sapiens, UniProt P31274 178-260, K195R) (P31274 178-260 K195R): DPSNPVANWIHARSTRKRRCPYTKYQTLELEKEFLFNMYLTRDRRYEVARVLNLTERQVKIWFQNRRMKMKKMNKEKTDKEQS
# HOXC9 [11] = target: HOXC9 (Homo sapiens, UniProt P31274 178-260)
# Sequence of HOXC9 (Homo sapiens, UniProt P31274 178-260) (P31274 178-260): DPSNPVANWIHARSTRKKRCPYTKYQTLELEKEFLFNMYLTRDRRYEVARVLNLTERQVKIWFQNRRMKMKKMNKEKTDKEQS
# HOXC9 [12] = target: HOXC9 (Homo sapiens, UniProt P31274 178-260, R193K)
# Sequence of HOXC9 (Homo sapiens, UniProt P31274 178-260, R193K) (P31274 178-260 R193K): as the sequence (P31274 178-260) above, with R16K counted along it
# HOXC9 [13] = target: HOXC9 (Homo sapiens, UniProt P31274 178-260, R222W)
# Sequence of HOXC9 (Homo sapiens, UniProt P31274 178-260, R222W) (P31274 178-260 R222W): as the sequence (P31274 178-260) above, with R45W counted along it
# HOXC10 [14] = target: HOXC10 (Homo sapiens, UniProt Q9NYD6 254-340)
# Sequence of HOXC10 (Homo sapiens, UniProt Q9NYD6 254-340) (Q9NYD6 254-340): as the sequence (Q9NYD6 254-340 K271E) above, with E18K counted along it
# HOXB9 [15] = target: HOXB9 (Homo sapiens, UniProt P17482 171-250, R186Q)
# Sequence of HOXB9 (Homo sapiens, UniProt P17482 171-250, R186Q) (P17482 171-250 R186Q): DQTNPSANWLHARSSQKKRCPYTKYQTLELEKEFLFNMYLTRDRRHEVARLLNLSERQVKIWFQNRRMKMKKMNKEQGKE
# HOXB9 [16] = target: HOXB9 (Homo sapiens, UniProt P17482 171-250)
# Sequence of HOXB9 (Homo sapiens, UniProt P17482 171-250) (P17482 171-250): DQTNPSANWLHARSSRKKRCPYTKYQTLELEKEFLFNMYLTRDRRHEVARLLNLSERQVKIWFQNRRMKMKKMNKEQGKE
# Sequence of HOXB4 (P17483 148-234): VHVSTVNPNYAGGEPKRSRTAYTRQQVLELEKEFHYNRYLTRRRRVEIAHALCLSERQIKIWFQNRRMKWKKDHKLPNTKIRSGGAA
# Sequence of HOXB9 (Homo sapiens, UniProt P17482 171-250, T197M) (P17482 171-250 T197M): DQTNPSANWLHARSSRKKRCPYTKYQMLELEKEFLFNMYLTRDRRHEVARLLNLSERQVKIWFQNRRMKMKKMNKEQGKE
sequence,measurement,setting,value
ATAATTAG,binding signal,HOXB4,"13.6 upbm affinity estimate (log intensity, higher = more binding, comparable within an allelic series)"
same,binding signal,HOXB9 [1],"10.2 upbm affinity estimate (log intensity, higher = more binding, comparable within an allelic series)"
same,binding signal,VENTX,"12.9 upbm affinity estimate (log intensity, higher = more binding, comparable within an allelic series)"
same,binding signal,PAX4 [2],"12 upbm affinity estimate (log intensity, higher = more binding, comparable within an allelic series)"
same,binding signal,PAX4 [3],"12.7 upbm affinity estimate (log intensity, higher = more binding, comparable within an allelic series)"
same,binding signal,PAX4 [4],"10.8 upbm affinity estimate (log intensity, higher = more binding, comparable within an allelic series)"
same,binding signal,HOXC10 [5],"11.8 upbm affinity estimate (log intensity, higher = more binding, comparable within an allelic series)"
same,binding signal,PAX4 [6],"11.3 upbm affinity estimate (log intensity, higher = more binding, comparable within an allelic series)"
same,binding signal,VAX1,"13.8 upbm affinity estimate (log intensity, higher = more binding, comparable within an allelic series)"
same,binding signal,PAX4 [7],"11.3 upbm affinity estimate (log intensity, higher = more binding, comparable within an allelic series)"
same,binding signal,HOXA2 [8],"11 upbm affinity estimate (log intensity, higher = more binding, comparable within an allelic series)"
same,binding signal,HOXA2 [9],"13.1 upbm affinity estimate (log intensity, higher = more binding, comparable within an allelic series)"
same,binding signal,HOXB6,"12.2 upbm affinity estimate (log intensity, higher = more binding, comparable within an allelic series)"
AATTAGTC,binding signal,HOXB4,"12.4 upbm affinity estimate (log intensity, higher = more binding, comparable within an allelic series)"
same,binding signal,PAX4 [2],"11.7 upbm affinity estimate (log intensity, higher = more binding, comparable within an allelic series)"
same,binding signal,PAX4 [3],"12.2 upbm affinity estimate (log intensity, higher = more binding, comparable within an allelic series)"
same,binding signal,PAX4 [4],"10.4 upbm affinity estimate (log intensity, higher = more binding, comparable within an allelic series)"
same,binding signal,PAX4 [6],"10.8 upbm affinity estimate (log intensity, higher = more binding, comparable within an allelic series)"
same,binding signal,PAX4 [7],"10.9 upbm affinity estimate (log intensity, higher = more binding, comparable within an allelic series)"
AATTAATC,binding signal,HOXB4,"13.2 upbm affinity estimate (log intensity, higher = more binding, comparable within an allelic series)"
same,binding signal,HOXB9 [1],"10 upbm affinity estimate (log intensity, higher = more binding, comparable within an allelic series)"
same,binding signal,VENTX,"12.3 upbm affinity estimate (log intensity, higher = more binding, comparable within an allelic series)"
same,binding signal,PAX4 [2],"11.9 upbm affinity estimate (log intensity, higher = more binding, comparable within an allelic series)"
same,binding signal,PAX4 [3],"12.4 upbm affinity estimate (log intensity, higher = more binding, comparable within an allelic series)"
same,binding signal,PAX4 [4],"10.7 upbm affinity estimate (log intensity, higher = more binding, comparable within an allelic series)"
same,binding signal,PAX4 [6],"11.2 upbm affinity estimate (log intensity, higher = more binding, comparable within an allelic series)"
same,binding signal,PAX4 [7],"11 upbm affinity estimate (log intensity, higher = more binding, comparable within an allelic series)"
same,binding signal,HOXB6,"11.6 upbm affinity estimate (log intensity, higher = more binding, comparable within an allelic series)"
CCCTACGG,binding signal,HOXB4,"7.88 upbm affinity estimate (log intensity, higher = more binding, comparable within an allelic series)"
same,binding signal,HOXC9 [10],"9.6 upbm affinity estimate (log intensity, higher = more binding, comparable within an allelic series)"
same,binding signal,VENTX,"8.36 upbm affinity estimate (log intensity, higher = more binding, comparable within an allelic series)"
same,binding signal,HOXC9 [11],"9.63 upbm affinity estimate (log intensity, higher = more binding, comparable within an allelic series)"
same,binding signal,HOXC9 [12],"9.67 upbm affinity estimate (log intensity, higher = more binding, comparable within an allelic series)"
same,binding signal,HOXC9 [13],"9.62 upbm affinity estimate (log intensity, higher = more binding, comparable within an allelic series)"
GTAATTGA,binding signal,HOXB4,"13.1 upbm affinity estimate (log intensity, higher = more binding, comparable within an allelic series)"
same,binding signal,VAX1,"12.8 upbm affinity estimate (log intensity, higher = more binding, comparable within an allelic series)"
same,binding signal,HOXA2 [8],"10.7 upbm affinity estimate (log intensity, higher = more binding, comparable within an allelic series)"
same,binding signal,HOXA2 [9],"12.1 upbm affinity estimate (log intensity, higher = more binding, comparable within an allelic series)"
CCCCGGCG,binding signal,HOXC10 [14],"9.87 upbm affinity estimate (log intensity, higher = more binding, comparable within an allelic series)"
same,binding signal,HOXC10 [5],"10 upbm affinity estimate (log intensity, higher = more binding, comparable within an allelic series)"
same,binding signal,HOXB6,"9 upbm affinity estimate (log intensity, higher = more binding, comparable within an allelic series)"
CTAATTGA,binding signal,HOXB4,"13.3 upbm affinity estimate (log intensity, higher = more binding, comparable within an allelic series)"
same,binding signal,VENTX,"12.8 upbm affinity estimate (log intensity, higher = more binding, comparable within an allelic series)"
same,binding signal,PAX4 [2],"11.5 upbm affinity estimate (log intensity, higher = more binding, comparable within an allelic series)"
same,binding signal,PAX4 [3],"12.2 upbm affinity estimate (log intensity, higher = more binding, comparable within an allelic series)"
same,binding signal,PAX4 [4],"10.4 upbm affinity estimate (log intensity, higher = more binding, comparable within an allelic series)"
same,binding signal,PAX4 [6],"10.8 upbm affinity estimate (log intensity, higher = more binding, comparable within an allelic series)"
same,binding signal,VAX1,"13.5 upbm affinity estimate (log intensity, higher = more binding, comparable within an allelic series)"
same,binding signal,PAX4 [7],"10.7 upbm affinity estimate (log intensity, higher = more binding, comparable within an allelic series)"
same,binding signal,HOXA2 [8],"10.6 upbm affinity estimate (log intensity, higher = more binding, comparable within an allelic series)"
same,binding signal,HOXA2 [9],"12.6 upbm affinity estimate (log intensity, higher = more binding, comparable within an allelic series)"
CAATTAAC,binding signal,HOXB4,"13.2 upbm affinity estimate (log intensity, higher = more binding, comparable within an allelic series)"
same,binding signal,HOXB9 [1],"9.98 upbm affinity estimate (log intensity, higher = more binding, comparable within an allelic series)"
same,binding signal,HOXC9 [10],"12.5 upbm affinity estimate (log intensity, higher = more binding, comparable within an allelic series)"
same,binding signal,VENTX,"12.8 upbm affinity estimate (log intensity, higher = more binding, comparable within an allelic series)"
same,binding signal,PAX4 [2],"11.5 upbm affinity estimate (log intensity, higher = more binding, comparable within an allelic series)"
same,binding signal,PAX4 [3],"12.1 upbm affinity estimate (log intensity, higher = more binding, comparable within an allelic series)"
same,binding signal,HOXC9 [11],"12.6 upbm affinity estimate (log intensity, higher = more binding, comparable within an allelic series)"
same,binding signal,HOXC9 [12],"12.5 upbm affinity estimate (log intensity, higher = more binding, comparable within an allelic series)"
same,binding signal,PAX4 [4],"10.6 upbm affinity estimate (log intensity, higher = more binding, comparable within an allelic series)"
same,binding signal,HOXC10 [5],"11.8 upbm affinity estimate (log intensity, higher = more binding, comparable within an allelic series)"
same,binding signal,PAX4 [6],"10.9 upbm affinity estimate (log intensity, higher = more binding, comparable within an allelic series)"
same,binding signal,VAX1,"13 upbm affinity estimate (log intensity, higher = more binding, comparable within an allelic series)"
same,binding signal,HOXB9 [15],"11.4 upbm affinity estimate (log intensity, higher = more binding, comparable within an allelic series)"
same,binding signal,HOXC9 [13],"10.9 upbm affinity estimate (log intensity, higher = more binding, comparable within an allelic series)"
same,binding signal,PAX4 [7],"10.8 upbm affinity estimate (log intensity, higher = more binding, comparable within an allelic series)"
same,binding signal,HOXA2 [8],"10.8 upbm affinity estimate (log intensity, higher = more binding, comparable within an allelic series)"
same,binding signal,HOXA2 [9],"12.3 upbm affinity estimate (log intensity, higher = more binding, comparable within an allelic series)"
same,binding signal,HOXB6,"12 upbm affinity estimate (log intensity, higher = more binding, comparable within an allelic series)"
GGCAGGCC,binding signal,HOXB4,"7.41 upbm affinity estimate (log intensity, higher = more binding, comparable within an allelic series)"
same,binding signal,PAX4 [2],"9.11 upbm affinity estimate (log intensity, higher = more binding, comparable within an allelic series)"
same,binding signal,PAX4 [3],"9.17 upbm affinity estimate (log intensity, higher = more binding, comparable within an allelic series)"
same,binding signal,PAX4 [4],"9.13 upbm affinity estimate (log intensity, higher = more binding, comparable within an allelic series)"
same,binding signal,PAX4 [6],"9.09 upbm affinity estimate (log intensity, higher = more binding, comparable within an allelic series)"
same,binding signal,PAX4 [7],"9.12 upbm affinity estimate (log intensity, higher = more binding, comparable within an allelic series)"
ACCAATTA,binding signal,HOXB9 [1],"9.73 upbm affinity estimate (log intensity, higher = more binding, comparable within an allelic series)"
same,binding signal,VENTX,"12.8 upbm affinity estimate (log intensity, higher = more binding, comparable within an allelic series)"
same,binding signal,PAX4 [2],"11.6 upbm affinity estimate (log intensity, higher = more binding, comparable within an allelic series)"
same,binding signal,PAX4 [3],"12.2 upbm affinity estimate (log intensity, higher = more binding, comparable within an allelic series)"
same,binding signal,HOXB9 [16],"11.1 upbm affinity estimate (log intensity, higher = more binding, comparable within an allelic series)"
same,binding signal,PAX4 [4],"10.5 upbm affinity estimate (log intensity, higher = more binding, comparable within an allelic series)"
same,binding signal,PAX4 [6],"10.8 upbm affinity estimate (log intensity, higher = more binding, comparable within an allelic series)"
same,binding signal,VAX1,"12.8 upbm affinity estimate (log intensity, higher = more binding, comparable within an allelic series)"
same,binding signal,HOXB9 [15],"10.9 upbm affinity estimate (log intensity, higher = more binding, comparable within an allelic series)"
same,binding signal,PAX4 [7],"10.8 upbm affinity estimate (log intensity, higher = more binding, comparable within an allelic series)"
same,binding signal,HOXA2 [8],"10.9 upbm affinity estimate (log intensity, higher = more binding, comparable within an allelic series)"
same,binding signal,HOXA2 [9],"12.1 upbm affinity estimate (log intensity, higher = more binding, comparable within an allelic series)"
same,binding signal,HOXB6,"11.7 upbm affinity estimate (log intensity, higher = more binding, comparable within an allelic series)"
